Of roughly 7,900 targets only a part is listed; those with a hit were picked by preference. About 0.6% of all pairs of compound and target were hits. Values without a mark were called inactive.
Tests used:
Assay in all cases: log2 fold change, soluble protein after heating vs DMSO (PISA); higher = thermal stabilisation; K562 cells, 10 uM, 30 min; active = over 0.2 and 3.5 SD of the protein, either way, in both replicates (recomputed)
saracatinib = compound: CN1CCN(CCOc2cc(OC3CCOCC3)c3c(Nc4c(Cl)ccc5c4OCO5)ncnc3c2)CC1 [saracatinib]
Method in brief: (§1)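 Quantification of soluble protein used TMTpro 16plex LC-MS/MS, with channel sums equalised. Samples were the supernatant after 21,000xg for 90 min of pooled aliquots from K562 cells (2×10^6 cells/mL) treated with 10 μM compound for 30 min, heated for 3 min over 48°C-58°C, and extracted in PBS with 0.5% NP-40 at 4°C. Values, from duplicates, describe thermal stability against control samples on a log2 fold-change scale.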

sotrastaurin = compound: CN1CCN(c2nc(C3=C(c4c[nH]c5ccccc45)C(=O)NC3=O)c3ccccc3n2)CC1 [sotrastaurin]
Method in brief: as §1

alvocidib = compound: CN1CC[C@H](c2c(O)cc(O)c3c(=O)cc(-c4ccccc4Cl)oc23)[C@H](O)C1 [alvocidib]
Method in brief: as §1

Tubastatin A = compound: CN1CCc2c(c3ccccc3n2Cc2ccc(C(=O)NO)cc2)C1 [Tubastatin A]
Method in brief: as §1

[1] = compound: CNC(=O)C1=CC=CC=C1NC2=NC(=NC=C2Cl)NC3=C(C=C(C=C3)N4CCOCC4)OC
Method in brief: as §1

defactinib = compound: CNC(=O)c1ccc(Nc2ncc(C(F)(F)F)c(NCc3nccnc3N(C)S(C)(=O)=O)n2)cc1 [defactinib]
Method in brief: as §1

rucaparib = compound: CNCc1ccc(-c2[nH]c3cc(F)cc4c3c2CCNC4=O)cc1 [rucaparib]
Method in brief: as §1

[2] = compound: CNc1nc(-c2ccc3c(N)n[nH]c3c2)cc(N2C[C@@H](C(=O)NC3CCCCC3)CC[C@H]2C)n1
Method in brief: as §1

encorafenib = compound: COC(=O)N[C@@H](C)CNc1nccc(-c2cn(C(C)C)nc2-c2cc(Cl)cc(NS(C)(=O)=O)c2F)n1 [encorafenib]
Method in brief: as §1

[3] = compound: COC(=O)[C@H](CCSC)NC(=O)C1=C(C=C(C=C1)NC[C@H](CS)N)C2=CC=CC=C2
Method in brief: as §1

[4] = compound: COC1=CC=C(C=C1)CN2C=CC3=C2C=C(C=C3)C(=O)NO
Method in brief: as §1

filanesib = compound: CON(C)C(=O)N1N=C(c2cc(F)ccc2F)S[C@@]1(CCCN)c1ccccc1 [filanesib]
Method in brief: as §1

zotarolimus = compound: CO[C@H]1C[C@@H]2CC[C@@H](C)[C@@](O)(O2)C(=O)C(=O)N2CCCC[C@H]2C(=O)O[C@H]([C@H](C)C[C@@H]2CC[C@H](n3cnnn3)[C@H](OC)C2)CC(=O)[C@H](C)/C=C(\C)[C@@H](O)[C@@H](OC)C(=O)[C@H](C)C[C@H](C)/C=C/C=C/C=C/1C [zotarolimus]
Method in brief: as §1

idasanutlin = compound: COc1cc(C(=O)O)ccc1NC(=O)[C@@H]1N[C@@H](CC(C)(C)C)[C@](C#N)(c2ccc(Cl)cc2F)[C@H]1c1cccc(Cl)c1F [idasanutlin]
Method in brief: as §1

alisertib = compound: COc1cc(Nc2ncc3c(n2)-c2ccc(Cl)cc2C(c2c(F)cccc2OC)=NC3)ccc1C(=O)O [alisertib]
Method in brief: as §1

gefitinib = compound: COc1cc2ncnc(Nc3ccc(F)c(Cl)c3)c2cc1OCCCN1CCOCC1 [gefitinib]
Method in brief: as §1

[5] = compound: COc1cccc2cc(-c3nc([C@H]4CC[C@H](C(=O)O)CC4)n4ncnc(N)c34)[nH]c12
Method in brief: as §1

pictilisib = compound: CS(=O)(=O)N1CCN(Cc2cc3nc(-c4cccc5[nH]ncc45)nc(N4CCOCC4)c3s2)CC1 [pictilisib]
Method in brief: as §1

[6] = compound: COc1cc2nc(-c3cc(F)ccc3O)nc(N[C@@H]3CNC[C@H]3C(C)(C)O)c2cc1OC
Method in brief: as §1

lapatinib = compound: CS(=O)(=O)CCNCc1ccc(-c2ccc3ncnc(Nc4ccc(OCc5cccc(F)c5)c(Cl)c4)c3c2)o1 [lapatinib]
Method in brief: as §1

Chain of UniProt Q8NEF9 (Q8NEF9 whole entry, looked up): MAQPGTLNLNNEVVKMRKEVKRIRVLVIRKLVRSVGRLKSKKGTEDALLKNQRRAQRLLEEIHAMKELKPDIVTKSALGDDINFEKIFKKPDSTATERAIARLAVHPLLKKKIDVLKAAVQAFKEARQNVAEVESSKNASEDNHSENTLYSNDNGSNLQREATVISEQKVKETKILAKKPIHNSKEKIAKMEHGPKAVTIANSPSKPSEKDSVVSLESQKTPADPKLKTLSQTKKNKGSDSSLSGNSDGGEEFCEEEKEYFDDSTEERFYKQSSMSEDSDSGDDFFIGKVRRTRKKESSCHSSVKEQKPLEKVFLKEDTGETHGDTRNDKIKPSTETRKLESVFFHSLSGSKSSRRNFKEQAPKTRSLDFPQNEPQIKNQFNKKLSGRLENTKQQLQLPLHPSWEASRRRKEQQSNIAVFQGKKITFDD
Chain of UniProt P78383 (P78383 whole entry, looked up): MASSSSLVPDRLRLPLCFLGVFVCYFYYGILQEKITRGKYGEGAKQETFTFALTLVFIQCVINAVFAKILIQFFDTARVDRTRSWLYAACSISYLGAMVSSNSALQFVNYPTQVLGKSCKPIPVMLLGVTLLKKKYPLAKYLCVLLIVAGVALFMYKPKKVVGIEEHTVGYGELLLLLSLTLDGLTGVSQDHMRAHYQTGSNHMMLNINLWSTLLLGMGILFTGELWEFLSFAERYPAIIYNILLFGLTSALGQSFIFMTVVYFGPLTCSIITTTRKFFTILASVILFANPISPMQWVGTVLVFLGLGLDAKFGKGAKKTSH
Chain of UniProt Q16629 (Q16629 whole entry, looked up): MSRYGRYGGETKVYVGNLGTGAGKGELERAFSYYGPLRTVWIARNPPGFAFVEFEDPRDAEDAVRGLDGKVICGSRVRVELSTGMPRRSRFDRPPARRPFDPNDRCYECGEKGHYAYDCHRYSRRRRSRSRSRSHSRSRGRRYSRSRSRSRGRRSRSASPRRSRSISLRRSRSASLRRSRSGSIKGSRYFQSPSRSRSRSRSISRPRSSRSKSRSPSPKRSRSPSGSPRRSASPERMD
Chain of UniProt Q92581 (Q92581 whole entry, looked up): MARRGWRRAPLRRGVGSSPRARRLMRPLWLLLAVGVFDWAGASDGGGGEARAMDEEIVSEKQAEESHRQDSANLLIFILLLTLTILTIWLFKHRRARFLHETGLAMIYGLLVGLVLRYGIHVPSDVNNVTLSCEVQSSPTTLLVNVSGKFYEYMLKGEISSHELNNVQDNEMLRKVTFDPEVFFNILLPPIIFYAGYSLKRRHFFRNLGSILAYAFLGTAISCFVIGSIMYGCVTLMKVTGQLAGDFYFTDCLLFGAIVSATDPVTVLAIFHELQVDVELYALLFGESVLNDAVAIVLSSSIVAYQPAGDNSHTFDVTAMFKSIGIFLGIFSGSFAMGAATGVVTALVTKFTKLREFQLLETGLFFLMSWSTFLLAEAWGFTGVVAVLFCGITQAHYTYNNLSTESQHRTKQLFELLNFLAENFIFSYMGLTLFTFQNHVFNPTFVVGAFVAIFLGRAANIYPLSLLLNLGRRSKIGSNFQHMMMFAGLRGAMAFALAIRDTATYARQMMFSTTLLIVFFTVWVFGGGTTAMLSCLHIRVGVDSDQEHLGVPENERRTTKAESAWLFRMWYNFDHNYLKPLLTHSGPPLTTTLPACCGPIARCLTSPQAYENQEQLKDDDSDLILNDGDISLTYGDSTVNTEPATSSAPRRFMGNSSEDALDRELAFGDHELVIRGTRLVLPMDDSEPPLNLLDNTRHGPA
Chain of UniProt Q9Y2H1 (Q9Y2H1 whole entry, looked up): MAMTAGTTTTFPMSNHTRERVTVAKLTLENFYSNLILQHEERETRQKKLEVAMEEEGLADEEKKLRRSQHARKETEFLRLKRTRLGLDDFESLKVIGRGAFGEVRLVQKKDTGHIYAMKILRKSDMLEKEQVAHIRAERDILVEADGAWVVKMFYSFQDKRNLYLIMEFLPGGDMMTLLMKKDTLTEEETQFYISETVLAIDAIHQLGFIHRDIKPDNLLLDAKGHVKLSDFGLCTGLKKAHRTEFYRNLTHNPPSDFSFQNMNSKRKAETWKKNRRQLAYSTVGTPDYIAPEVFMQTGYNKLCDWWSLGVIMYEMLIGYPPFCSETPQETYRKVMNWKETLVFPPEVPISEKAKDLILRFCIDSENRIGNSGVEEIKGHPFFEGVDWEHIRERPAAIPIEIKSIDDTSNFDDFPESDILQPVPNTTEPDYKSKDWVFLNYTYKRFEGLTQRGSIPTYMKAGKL
Chain of UniProt P08579 (P08579 whole entry, looked up): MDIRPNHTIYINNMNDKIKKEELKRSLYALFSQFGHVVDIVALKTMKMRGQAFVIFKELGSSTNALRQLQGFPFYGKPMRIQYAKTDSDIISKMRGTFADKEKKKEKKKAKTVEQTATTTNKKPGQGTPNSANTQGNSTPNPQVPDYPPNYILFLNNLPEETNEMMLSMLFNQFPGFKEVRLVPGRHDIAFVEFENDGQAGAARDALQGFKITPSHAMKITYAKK
Chain of UniProt Q969X1 (Q969X1 whole entry, looked up): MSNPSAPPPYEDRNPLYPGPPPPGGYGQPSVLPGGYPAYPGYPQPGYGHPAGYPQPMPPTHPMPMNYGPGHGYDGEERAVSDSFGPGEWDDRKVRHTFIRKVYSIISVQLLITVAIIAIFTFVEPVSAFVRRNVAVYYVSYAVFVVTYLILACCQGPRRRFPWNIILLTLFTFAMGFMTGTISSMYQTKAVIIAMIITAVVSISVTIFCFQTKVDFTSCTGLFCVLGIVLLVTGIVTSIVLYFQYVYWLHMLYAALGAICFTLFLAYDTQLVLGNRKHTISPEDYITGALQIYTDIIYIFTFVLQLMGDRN
Chain of UniProt Q8N357 (Q8N357 whole entry, looked up): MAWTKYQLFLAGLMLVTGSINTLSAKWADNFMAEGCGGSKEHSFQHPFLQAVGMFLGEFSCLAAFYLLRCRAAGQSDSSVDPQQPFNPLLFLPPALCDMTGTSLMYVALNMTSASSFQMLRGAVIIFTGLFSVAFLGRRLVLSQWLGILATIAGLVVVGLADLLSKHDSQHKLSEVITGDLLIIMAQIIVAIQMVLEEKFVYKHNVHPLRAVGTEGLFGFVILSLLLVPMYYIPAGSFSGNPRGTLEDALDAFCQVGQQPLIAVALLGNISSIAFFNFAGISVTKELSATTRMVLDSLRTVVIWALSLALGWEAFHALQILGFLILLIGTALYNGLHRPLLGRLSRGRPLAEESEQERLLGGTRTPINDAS
Chain of UniProt Q9NS93 (Q9NS93 whole entry, looked up): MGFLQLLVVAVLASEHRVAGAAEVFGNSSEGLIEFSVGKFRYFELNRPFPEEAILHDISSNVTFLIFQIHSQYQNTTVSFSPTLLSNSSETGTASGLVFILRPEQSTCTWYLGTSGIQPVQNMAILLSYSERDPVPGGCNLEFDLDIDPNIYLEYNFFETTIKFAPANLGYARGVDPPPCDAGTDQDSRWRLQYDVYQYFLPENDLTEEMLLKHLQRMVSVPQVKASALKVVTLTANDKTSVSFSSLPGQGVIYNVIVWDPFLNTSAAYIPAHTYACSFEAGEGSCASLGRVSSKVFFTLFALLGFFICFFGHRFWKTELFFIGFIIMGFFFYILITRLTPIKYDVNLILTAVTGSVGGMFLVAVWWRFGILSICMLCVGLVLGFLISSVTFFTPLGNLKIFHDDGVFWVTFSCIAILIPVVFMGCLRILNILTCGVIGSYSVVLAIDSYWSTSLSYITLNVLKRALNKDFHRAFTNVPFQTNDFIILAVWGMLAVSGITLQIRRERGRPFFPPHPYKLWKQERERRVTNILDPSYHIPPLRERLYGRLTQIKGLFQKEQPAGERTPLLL

Target	log2 fold change (saracatinib)	log2 fold change (sotrastaurin)	log2 fold change (alvocidib)	log2 fold change (Tubastatin A)	log2 fold change [1]	log2 fold change (defactinib)	log2 fold change (rucaparib)	log2 fold change [2]	log2 fold change (encorafenib)	log2 fold change [3]	log2 fold change [4]	log2 fold change (filanesib)	log2 fold change (zotarolimus)	log2 fold change (idasanutlin)	log2 fold change (alisertib)	log2 fold change (gefitinib)	log2 fold change [5]	log2 fold change (pictilisib)	log2 fold change [6]	log2 fold change (lapatinib)
STK38L (UniProt Q9Y2H1)	0.103	0.035	-0.087	-0.067	0.002	-0.048	-0.052	0.024	0.004	-0.073	-0.007	-0.009	0.036	-0.095	0.037	0.029	-0.064	0.05	–	–
SRSF7 (UniProt Q16629)	-0.014	0.12	0.291	0.006	-0.226	0.168	0.3	-0.04	0.038	0.042	-0.089	0.422	-0.015	0.327	-0.114	0.084	0.013	-0.003	-0.047	0.1
SLC9A6 isoform 2 (UniProt Q92581)	0.06	0.048	-0.016	-0.027	0.001	-0.027	-0.015	-0.07	0.008	0.053	-0.077	-0.051	-0.062	-0.011	-0.013	-0.017	0.071	0.129	0.062	0.003
SRFBP1 (UniProt Q8NEF9)	0.038	-0.01	0.096	0.084	0.052	–	0.446 (active)	-0.15	-0.057	–	0.013	0.193	-0.021	-0.018	-0.027	0.06	-0.072	-0.065	0.306	0.13
SLC35B1 isoform 2 (UniProt P78383)	0.036	-0.03	0.031	0.037	-0.003	0.026	-0.051	0.011	0.132	-0.127	-0.106	-0.037	-0.005	–	-0.232	-0.022	0.129	–	–	–
SNRPB2 (UniProt P08579)	0.079	0.041	0.124	-0.11	0.02	0.193	0.058	-0.041	-0.037	0.054	-0.018	0.057	-0.035	0.021	-0.121	-0.021	-0.006	0.006	0.047	-0.002
SLC35F6 (UniProt Q8N357)	0.182	-0.071	-0.002	-0.05	-0.025	-0.043	-0.004	-0.247	-0.042	0.007	–	-0.001	0.016	0.02	-0.052	0	0.037	–	0.033	-0.076
TMBIM1 (UniProt Q969X1)	-0.147	0.012	0.207	0.002	-0.042	0.043	-0.009	-0.097	-0.223	0.051	–	-0.161	-0.117	0.013	-0.018	-0.004	0.088	0.138	-0.254	0.172
TM7SF3 (UniProt Q9NS93)	0.072	0.035	0.068	-0.082	0.039	–	-0.077	-0.011	0.089	–	-0.002	-0.218	-0.042	-0.015	-0.217	-0.066	0.248	–	0.101	0.014

From the supplement of paper PMC10849652
